Measurements published in PubChem BioAssay AID1159580 (chemical genetic matrix, 2015).
Hit rate of the full screen: of about 5,500 compounds, about 2,000 (36%) were called active. Another 18% or so got no clear call; they are omitted. Rule as the data show it: active = normalized growth mostly below about 0.91 (no sharp cut-off); inconclusive = no clear call, values can overlap the other calls; inactive = mostly above about 0.92. The list shows a part of the results.

Assay: chemical genetic growth profiling, strain panel (AID 1159580);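 also: tested at 20 µM; growth read once vehicle control cultures reached saturation at 30 °C; 1 = growth at the plate median or of vehicle wells; lower values mean less growth of the strain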
Conditions: growth OD

Measured: normalized growth

C/C=C/c1ccc2c(c1)OCO2
inactive: S. cerevisiae deletion strains, locus YJR075W, strain HOC1, stronger effect = lower value 1.01 | S. cerevisiae deletion strains, locus YKL009W, strain mrt4, stronger effect = lower value 1.02 | S. cerevisiae deletion strains, locus YKL068W, stronger effect = lower value 1 | S. cerevisiae deletion strains, locus YKL085W, strain MDH1 (second series), stronger effect = lower value 1.01 | S. cerevisiae deletion strains, locus YKL085W, strain MDH1, stronger effect = lower value 1.01 | S. cerevisiae deletion strains, locus YKL160W, strain elf1, stronger effect = lower value 1 | S. cerevisiae deletion strains, locus YKL190W, strain CNB1, stronger effect = lower value 1.01 | S. cerevisiae deletion strains, locus YKR001C, strain vps1, stronger effect = lower value 1.05 | S. cerevisiae deletion strains, locus YKR026C, strain gcn3, stronger effect = lower value 0.997 | S. cerevisiae deletion strains, locus YKR091W, strain srl3, stronger effect = lower value 1.01 | S. cerevisiae deletion strains, locus YLL001W, strain dnm1, stronger effect = lower value 1.01 | S. cerevisiae deletion strains, locus YLL026W, stronger effect = lower value 1.02 | S. cerevisiae deletion strains, locus YLL041C, strain sdh2, stronger effect = lower value 1.02 | S. cerevisiae deletion strains, locus YLR027C, strain aat2, stronger effect = lower value 1.02 | S. cerevisiae deletion strains, locus YLR039C, strain RIC1, stronger effect = lower value 1.07 | S. cerevisiae deletion strains, locus YLR058C, strain SHM2, stronger effect = lower value 1.01 | S. cerevisiae deletion strains, locus YLR102C, strain apc9, stronger effect = lower value 1.01 | S. cerevisiae deletion strains, locus YLR113W, strain HOG1, stronger effect = lower value 0.976 | S. cerevisiae deletion strains, locus YLR221C, strain rsa3, stronger effect = lower value 0.994 | S. cerevisiae deletion strains, locus YLR258W, strain gsy2, stronger effect = lower value 1.02 | S. cerevisiae deletion strains, locus YLR262C, strain YPT6 (second series), stronger effect = lower value 1 | S. cerevisiae deletion strains, locus YLR262C, strain YPT6, stronger effect = lower value 1.05 | S. cerevisiae deletion strains, locus YLR268W, strain sec22, stronger effect = lower value 1.04 | S. cerevisiae deletion strains, locus YLR320W, strain mms22, stronger effect = lower value 1.01 | S. cerevisiae deletion strains, locus YLR330W, strain CHS5, stronger effect = lower value 1.02 | S. cerevisiae deletion strains, locus YLR342W, strain FKS1 (second series), stronger effect = lower value 1.03 | S. cerevisiae deletion strains, locus YLR342W, strain FKS1, stronger effect = lower value 1.02 | S. cerevisiae deletion strains, locus YLR357W, strain rsc2, stronger effect = lower value 1.03 | S. cerevisiae deletion strains, locus YLR370C, strain arc18, stronger effect = lower value 1.02 | S. cerevisiae deletion strains, locus YLR371W, strain rom2, stronger effect = lower value 1.01 | S. cerevisiae deletion strains, locus YLR384C, strain iki3, stronger effect = lower value 1.03 | S. cerevisiae deletion strains, locus YLR418C, strain cdc73, stronger effect = lower value 1 | S. cerevisiae deletion strains, locus YML016C, strain PPZ1, stronger effect = lower value 1.01 | S. cerevisiae deletion strains, locus YML032C, strain rad52, stronger effect = lower value 0.996 | S. cerevisiae deletion strains, locus YML120C, strain ndi1, stronger effect = lower value 1.03 | S. cerevisiae deletion strains, locus YML124C, strain tub3, stronger effect = lower value 1 | S. cerevisiae deletion strains, locus YMR058W, strain fet3, stronger effect = lower value 1.02 | S. cerevisiae deletion strains, locus YMR078C, strain ctf18, stronger effect = lower value 1.01 | S. cerevisiae deletion strains, locus YMR125W, strain sto1, stronger effect = lower value 1.03 | S. cerevisiae deletion strains, locus YMR129W, stronger effect = lower value 1.02 | S. cerevisiae deletion strains, locus YMR205C, strain PFK2, stronger effect = lower value 1.02 | S. cerevisiae deletion strains, locus YMR223W, strain ubp8, stronger effect = lower value 0.99 | S. cerevisiae deletion strains, locus YMR231W, strain pep5, stronger effect = lower value 1.02 | S. cerevisiae deletion strains, locus YMR263W, strain SAP30, stronger effect = lower value 1.01 | S. cerevisiae deletion strains, locus YMR307W, strain GAS1, stronger effect = lower value 0.986 | S. cerevisiae deletion strains, locus YNL067W, strain RPL9B, stronger effect = lower value 1.01 | S. cerevisiae deletion strains, locus YNL071W, strain lat1, stronger effect = lower value 1.02 | S. cerevisiae deletion strains, locus YNL153C, strain GIM3, stronger effect = lower value 1.03 | S. cerevisiae deletion strains, locus YNL183C, strain NPR1, stronger effect = lower value 0.948 | S. cerevisiae deletion strains, locus YNL209W, strain ssb2, stronger effect = lower value 1.02 | S. cerevisiae deletion strains, locus YNL233W, strain BNI4, stronger effect = lower value 1.02 | S. cerevisiae deletion strains, locus YNL248C, strain rpa49, stronger effect = lower value 0.998 | S. cerevisiae deletion strains, locus YNL250W, strain rad50, stronger effect = lower value 1.01 | S. cerevisiae deletion strains, locus YNL271C, strain bni1, stronger effect = lower value 1.01 | S. cerevisiae deletion strains, locus YNL298W, strain CLA4, stronger effect = lower value 1.01 | S. cerevisiae deletion strains, locus YNL307C, strain MCK1, stronger effect = lower value 1.02 | S. cerevisiae deletion strains, locus YNL322C, strain KRE1 (second series), stronger effect = lower value 1.02 | S. cerevisiae deletion strains, locus YNL322C, strain KRE1, stronger effect = lower value 1.01 | S. cerevisiae deletion strains, locus YNR049C, strain mso1, stronger effect = lower value 1.02 | S. cerevisiae deletion strains, locus YNR052C, strain pop2, stronger effect = lower value 0.996 | S. cerevisiae deletion strains, locus YOL006C, strain TOP1, stronger effect = lower value 1.16 | S. cerevisiae deletion strains, locus YOL012C, strain htz1 1.12 | S. cerevisiae deletion strains, locus YOL147C, strain pex11, stronger effect = lower value 1 | S. cerevisiae deletion strains, locus YOR001W, strain rrp6, stronger effect = lower value 1.01 | S. cerevisiae deletion strains, locus YOR061W, strain CKA2, stronger effect = lower value 1.01 | S. cerevisiae deletion strains, locus YOR069W, strain VPS5, stronger effect = lower value 1.01 | S. cerevisiae deletion strains, locus YOR070C, strain gyp1, stronger effect = lower value 1.02 | S. cerevisiae deletion strains, locus YOR080W, strain dia2, stronger effect = lower value 1.03 | S. cerevisiae deletion strains, locus YOR083W, strain WHI5, stronger effect = lower value 0.993 | S. cerevisiae deletion strains, locus YOR106W, strain vam3, stronger effect = lower value 1.01 | S. cerevisiae deletion strains, locus YOR136W, strain idh2, stronger effect = lower value 0.999 | S. cerevisiae deletion strains, locus YOR144C, strain elg1, stronger effect = lower value 0.998 | S. cerevisiae deletion strains, locus YOR184W, strain ser1, stronger effect = lower value 0.994 | S. cerevisiae deletion strains, locus YOR231W, strain MKK1, stronger effect = lower value 0.959 | S. cerevisiae deletion strains, locus YOR265W, strain rbl2, stronger effect = lower value 1.02 | S. cerevisiae deletion strains, locus YOR270C, strain vph1, stronger effect = lower value 1.03 | S. cerevisiae deletion strains, locus YOR290C, strain snf2, stronger effect = lower value 0.999 | S. cerevisiae deletion strains, locus YOR316C, strain cot1, stronger effect = lower value 1.01 | S. cerevisiae deletion strains, locus YPL051W, strain arl3, stronger effect = lower value 1.01 | S. cerevisiae deletion strains, locus YPL055C, strain LGE1, stronger effect = lower value 1.03 | S. cerevisiae deletion strains, locus YPL078C, strain atp4, stronger effect = lower value 1.01 | S. cerevisiae deletion strains, locus YPL106C, strain sse1, stronger effect = lower value 1 | S. cerevisiae deletion strains, locus YPL240C, strain hsp82, stronger effect = lower value 1.02 | S. cerevisiae deletion strains, locus YPL241C, strain CIN2, stronger effect = lower value 1.01 | S. cerevisiae deletion strains, locus YPL256C, strain CLN2, stronger effect = lower value 0.962 | S. cerevisiae deletion strains, locus YPR119W, strain clb2, stronger effect = lower value 1.01 | S. cerevisiae deletion strains, locus YPR141C, strain kar3, stronger effect = lower value 1.01 | S. cerevisiae deletion strains, locus YPR163C, strain tif3, stronger effect = lower value 1 | S. cerevisiae deletion strains, locus YPR167C, strain met16, stronger effect = lower value 1.02 | S. cerevisiae deletion strains, strain wtn01, stronger effect = lower value 1.06 | S. cerevisiae strains, strain wild type, stronger effect = lower value 1.01
